Source: PubChem
HT1080NT lethal = kills 2HG-producing HT-1080-NT fibrosarcoma cells. 360,000 tested, 1.6% active. Potency, µM (doses to about 46.1 µM), inactives show at the highest dose activity, negative = less viability, most hits filed as cytotoxic. HT-1080-NT fibrosarcoma viability, CellTiter-Glo ATP luminescence, 48 h;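 note: NT is the 2HG producing partner of a matched IDH1 knockdown line; 0% = DMSO-treated cells and -100% = media-only wells without cells; nearly all actives have a fitted effect of over 55% in size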
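Viability of the 2HG-overproducing fibrosarcoma line after 48 hours of compound exposure at 37 degrees C was determined by luminescence with CellTiter-Glo, and concentration-effect curves were then fitted and categorized.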
KB-3-1 cytotox = KB-3-1 parental cell cytotoxicity | KB-3-1 viability, CellTiter-Glo ATP luminescence, 72 h | Potency, µM (series often up to 46.1 µM), most hits filed as cytotoxic | 400,000 tested, 1.4% active; note: nearly all actives have a fitted effect of over 60% in size
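72 h, 37 °C compound treatment of KB-3-1 parental cells; CellTiter-Glo added, 10 min, luminescence read. Data corrected against DMSO-only plates and normalized before curve fitting.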
DT40 TDP1 no CPT = qHTS for Inhibitors of human tyrosyl-DNA phosphodiesterase 1 (TDP1): qHTS in cells in absence of CPT | DT40 Tdp1-/- hTDP1 cells, no CPT, ATP luminescence, 48 h | Potency, µM (titrated, usually from 46.2 µM), inactives show at the top dose activity change, negative = growth inhibition, usual class: inhibitors | 420,000 tested, 15% active | AID 686978, 2013; note: nearly all actives have a fitted effect of over 55% in size
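DT40 Tdp1-/-;hTDP1 cells, no CPT (DMSO vehicle only), 400 cells/well; compounds pin-transferred; ≥48 hr, 37 °C; CellTiter-Glo 30 min RT dark, luminescence read.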
HT1080 IDH1KD tx = toxicity to HT-1080 IDH1 knockdown cells (counter line). 360,000 tested, 2% active. Potency, µM (titrated, usually from 46.1 µM), for the others: top-dose activity, negative = toxicity, most hits filed as cytotoxic. HT-1080 IDH1 knockdown viability, ATP luminescence, 48 h;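 note: 0% = DMSO wells and -100% = cell-free medium wells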
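In this qHTS, HT-1080 cells depleted of IDH1 are exposed for 48 h at 37 °C to compound titrations. Toxicity is scored from CellTiter-Glo luminescence, with DMSO as full viability and medium alone as none.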
KB-V1 cytotox = KB-V1 MDR subline cytotoxicity; Potency, µM (series often up to 46.1 µM), actives largely listed as cytotoxic; KB-V1 MDR cells viability, CellTiter-Glo, 72 h; 400,000 tested, 3.4% active; note: nearly all actives have a fitted effect of over 60% in size
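Compound-treated KB-V1 multidrug-resistant cells, 72 h, 37 degrees C; viability by CellTiter-Glo. Fitted qHTS curves give the values.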
TDP1 cell CPT = growth inhibition of DT40 Tdp1-/-;hTDP1 cells with camptothecin (screen for TDP1 inhibitors); chicken DT40 Tdp1-/-;hTDP1 cells + 20 nM CPT, ATP luminescence, 48 h; Potency, µM (top dose mostly 46.2 µM), inactives show at the top dose activity change, negative = growth inhibition, actives largely listed as inhibitors; 420,000 tested, 12% active; note: nearly all actives have a fitted effect of over 55% in size
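Chicken DT40 Tdp1-/- cells stably complemented with human TDP1 were seeded at 400 cells/well in medium containing 20 nM camptothecin, exposed to pin-transferred compounds, and grown at 37 °C for at least 48 hr. Viability was read as ATP luminescence.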
Active calls of the source: *; [ ] = remark or other dose. Compounds with a hit are over-represented: about 19% of the library has one in this group of screens. Calls come from the whole dose curve; as a rule, active = well fitted curve in the direction sought with a large enough effect; inconclusive = small, poorly fitted or top-dose-only effect, or another doubt; inactive = no such curve, though single readings can be large; an effect the other way counts as inactive or inconclusive. Unless noted, % is set by controls: 0 for no effect and ±100 for the full control effect; potency is the fitted concentration of half-maximal effect.

CC(C)Oc1ccc(C2CC(=O)N(C)C2=O)cc1 (configuration not stated) was read as HT1080NT lethal 2%, KB-3-1 cytotox inactive, DT40 TDP1 no CPT -25%, HT1080 IDH1KD tx -2%, KB-V1 cytotox inactive and TDP1 cell CPT -8%.
`C/C(=N\NC(=O)c1ccc(F)cc1)c1cccc(NC(=O)c2cccc(F)c2)c1` gave HT1080NT lethal 28%, KB-3-1 cytotox inactive, DT40 TDP1 no CPT inconclusive, HT1080 IDH1KD tx 6%, KB-V1 cytotox inactive and TDP1 cell CPT inconclusive.
`Cc1cccc(C(=O)Nc2ccc(C(=O)N/N=C/c3ccco3)cc2)c1` gave HT1080NT lethal -12%, KB-3-1 cytotox inactive, DT40 TDP1 no CPT -18%, HT1080 IDH1KD tx 6%, KB-V1 cytotox inactive and TDP1 cell CPT -3%.
For CCc1nc2c(OCCOC)cccn2c1N(C)C(=O)c1ccco1 the results were HT1080NT lethal 4%, KB-3-1 cytotox inactive, DT40 TDP1 no CPT -7%, HT1080 IDH1KD tx 24%, KB-V1 cytotox inactive and TDP1 cell CPT 0%.
For Cc1ccccc1NC(=O)C1CCCN(S(=O)(=O)c2cccc3cccnc23)C1 (configuration not stated) the results were HT1080NT lethal -1%, KB-3-1 cytotox inactive, DT40 TDP1 no CPT inconclusive, HT1080 IDH1KD tx 2%, KB-V1 cytotox inactive and TDP1 cell CPT inconclusive.
`Cc1cccc(-n2c(SCC(=O)N3CC(=O)Nc4ccccc43)nc3ccccc3c2=O)c1C` gave HT1080NT lethal -30%, KB-3-1 cytotox inactive, DT40 TDP1 no CPT 18µM*, HT1080 IDH1KD tx inconclusive, KB-V1 cytotox inactive and TDP1 cell CPT inconclusive.
Screening O=C(Nc1ccc(CN2CCS(=O)(=O)CC2)cc1)c1ccc(Cl)cc1 returned HT1080NT lethal -10%, KB-3-1 cytotox inconclusive, DT40 TDP1 no CPT inconclusive, HT1080 IDH1KD tx inconclusive, KB-V1 cytotox inconclusive and TDP1 cell CPT -5%.
`Cc1ccc(-c2nc3ccc(C)cn3c2CC2CCCCC2)cc1` gave HT1080NT lethal -3%, KB-3-1 cytotox inconclusive, DT40 TDP1 no CPT 16µM*, HT1080 IDH1KD tx -6%, KB-V1 cytotox inconclusive and TDP1 cell CPT inconclusive.
For COc1ccc(CCNc2cc(C)nc3c(-c4ccccc4OC)cnn23)cc1OC the results were HT1080NT lethal -3%, KB-3-1 cytotox inactive, DT40 TDP1 no CPT 18µM*, HT1080 IDH1KD tx -23%, KB-V1 cytotox inactive and TDP1 cell CPT inconclusive.
COC(=O)c1sccc1-n1cc2c(c1-c1ccccc1)c(=O)n(C)c(=O)n2C was read as HT1080NT lethal 5%, KB-3-1 cytotox inconclusive, DT40 TDP1 no CPT 21µM*, HT1080 IDH1KD tx 4%, KB-V1 cytotox inactive and TDP1 cell CPT inconclusive.
Cc1c(NC(=O)CCCCCN2C(=O)c3ccccc3C2=O)c(=O)n(-c2ccccc2)n1C was read as HT1080NT lethal 6%, KB-3-1 cytotox inactive, DT40 TDP1 no CPT -3%, HT1080 IDH1KD tx 0%, KB-V1 cytotox inconclusive and TDP1 cell CPT -26%.
For COc1ccc(/C=C(\NC(=O)c2cccs2)C(=O)NN)cc1OC the results were HT1080NT lethal -1%, KB-3-1 cytotox inactive, DT40 TDP1 no CPT 1%, HT1080 IDH1KD tx -2%, KB-V1 cytotox inactive and TDP1 cell CPT 11%.
Screening COC(=O)[C@@]12C[C@@H](CC(=O)N3CCCCC3)C(=O)N(Cc3ccco3)C1=CCC(C)(C)C2 returned HT1080NT lethal 11%, KB-3-1 cytotox inactive, DT40 TDP1 no CPT inconclusive, HT1080 IDH1KD tx 4%, KB-V1 cytotox inconclusive and TDP1 cell CPT 23µM*.
CC(C)(C)NC(=O)Cn1c(SCC(=O)N2CCCCCC2)nc2ccccc21 was read as HT1080NT lethal 7%, KB-3-1 cytotox inconclusive, DT40 TDP1 no CPT -18%, HT1080 IDH1KD tx 5%, KB-V1 cytotox inconclusive and TDP1 cell CPT -18%.
`COc1ccccc1-n1c(N)cc(=O)nc1SCC(=O)Nc1cc(C)on1` gave HT1080NT lethal 13%, KB-3-1 cytotox inactive, DT40 TDP1 no CPT 1%, HT1080 IDH1KD tx 7%, KB-V1 cytotox inactive and TDP1 cell CPT 0%.
`COc1ccccc1C(=O)N[C@@H]1c2ccccc2C2(CCN(Cc3c(O)cccc3OC)CC2)[C@H]1O` gave DT40 TDP1 no CPT 18µM* and TDP1 cell CPT -8%[9.04 µM].
For O=C1CN(C(=O)CSc2nnnn2-c2ccc(Cl)cc2)c2ccccc2N1 the results were HT1080NT lethal 5%, KB-3-1 cytotox inactive, DT40 TDP1 no CPT -27%, HT1080 IDH1KD tx 2%, KB-V1 cytotox 16µM* and TDP1 cell CPT -12%.
CC(C)NC(=O)N1CC[C@@]2(CCCN(C(=O)c3ccncc3)C2)C1 was read as DT40 TDP1 no CPT -27% and TDP1 cell CPT 0%.
`Cc1nn(S(=O)(=O)c2ccc(Cl)cc2)c(C)c1Sc1ccc([N+](=O)[O-])cc1` gave HT1080NT lethal 15%, KB-3-1 cytotox inactive, DT40 TDP1 no CPT 16µM*, HT1080 IDH1KD tx 11%, KB-V1 cytotox inconclusive and TDP1 cell CPT 16µM*.
Screening COc1ccc(OC)c(-c2csc(NC(=O)CSc3ccc([N+](=O)[O-])cc3)n2)c1 returned HT1080NT lethal -8%, KB-3-1 cytotox inactive, DT40 TDP1 no CPT 16µM*, HT1080 IDH1KD tx -3%, KB-V1 cytotox inconclusive and TDP1 cell CPT inconclusive.
Screening CC(=O)Nc1ccc(NC(=O)c2cnn(-c3ccccc3)c2C2CCN(C(=O)OC(C)(C)C)CC2)cc1 returned KB-3-1 cytotox inactive, DT40 TDP1 no CPT -22%, KB-V1 cytotox inactive and TDP1 cell CPT -23%.
Screening Cc1cccc(NC(=O)Nc2cccs2)c1C returned DT40 TDP1 no CPT inconclusive and TDP1 cell CPT 26µM*.
`Cc1cc(C(=O)C(=O)Nc2nncs2)c(C)n1-c1ccc(Cl)cc1` gave KB-3-1 cytotox inactive, DT40 TDP1 no CPT -28%, KB-V1 cytotox inactive and TDP1 cell CPT -30%.
